Hits are enriched below; roughly 17% of the tested compounds scored in any of these assays.
TDP1 block: TDP1 (human) enzyme inhibition. Potency, µM (top dose mostly 130 µM), without a hit: at the top dose activity change, negative = inhibition, actives largely listed as inhibitors. 350,000 tested, 0.28% active. Q9NUW8. recombinant TDP1, AlphaScreen DNA substrate cleavage; note: % is set by controls: 0 for no effect and ±100 for the full control effect; nearly all actives have a fitted effect of over 40% in size
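Enzyme-compound mixtures sat 15 min at room temperature, followed by a 5 min reaction with 15 nM final substrate and 10 min with AlphaScreen beads. Recombinant human Tdp1 was used at 1 nM final.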
ClpP mod: qHTS Assay for Activators of ClpP. ATP-dependent Clp protease proteolytic subunit (Bacillus subtilis (strain 168)), P80244. purified B. subtilis ClpP, FRET peptide cleavage, 20 min. Potency, µM (series often up to 57.5 µM), for inactives: at the top dose activity change, negative = active. 340,000 tested, 1.9% active; active = well fitted falling curve with a large enough effect; inconclusive = small, poorly fitted or top-dose-only effect; inactive = no such curve, though single readings can be large or run the other way; note: the source files actives as falling curves though it sought activators and does not explain the sign; nearly all actives have a fitted effect of over 65% in size
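ClpP 10 microg/mL final, pH 8 Tris/KCl buffer with BSA, glycerol, Tween-20; compound pinned in; FRET-FV substrate; RT 20 min; Ex320/Em430; ΔFRET vs ADEP 5.8 microM, DMSO, no enzyme.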
TDP1 cell CPT: DT40-hTDP1 cell growth loss with CPT | Potency, µM (doses to about 46.2 µM), for inactives: at the highest dose activity change, negative = growth inhibition, hits mostly inhibitors | chicken DT40 Tdp1-/-;hTDP1 cells + 20 nM CPT, ATP luminescence, 48 h | 420,000 tested, 12% active | AID 686979; note: % is set by controls: 0 for no effect and ±100 for the full control effect; nearly all actives have a fitted effect of over 55% in size
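Chicken DT40 Tdp1-/- cells complemented with human TDP1, 400 cells/well, exposed to compounds plus 20 nM camptothecin for at least 48 h at 37 C; viability read as ATP content by CellTiter-Glo luminescence.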
TDP1 cell noCPT: qHTS for Inhibitors of human tyrosyl-DNA phosphodiesterase 1 (TDP1): qHTS in cells in absence of CPT; Potency, µM (top dose mostly 46.2 µM), for the others: at the top dose activity change, negative = growth inhibition, usual class: inhibitors; AID 686978, 2013; DT40 Tdp1-/- hTDP1 cells, no CPT, ATP luminescence, 48 h; 420,000 tested, 15% active; note: % is set by controls: 0 for no effect and ±100 for the full control effect; nearly all actives have a fitted effect of over 55% in size
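Chicken DT40 Tdp1-/- cells complemented with human TDP1, screened without camptothecin (DMSO vehicle only), 400 cells/well. Compounds pin-transferred, cells incubated at 37 °C for at least 48 hr. Growth read as ATP-dependent luminescence (CellTiter-Glo, 30 min at RT).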
Starred values were filed as active, the others as inactive; ? = inconclusive; · = not tested or not shown; [ ] = remark or other dose. Unless noted, calls come from the whole dose curve; as a rule, active = well fitted curve in the direction sought with a large enough effect; inconclusive = small, poorly fitted or top-dose-only effect, or another doubt; inactive = no such curve, though single readings can be large; an effect the other way counts as inactive or inconclusive. Potency is the fitted concentration of half-maximal effect.

SMILES	TDP1 block	ClpP mod	TDP1 cell CPT	TDP1 cell noCPT
CCn1cc(C(=O)N2CCN(c3cccc(C(F)(F)F)c3)CC2)c2cc(OC)c(OC)cc2c1=O	1.9%	-2.1%	18.4µM*	23.1µM*
COc1ccc(-c2nc(S(=O)(=O)c3ccccc3)c(N3CCOCC3)o2)cc1	9.1%	-2.7%	-8.8%	-19.2%
CN(CCCNC(=O)Cn1ncc2c([nH]c3ccccc32)c1=O)Cc1ccccc1	-1.2%	2.8%	-7.1%	-25.3%
C=C1C(=O)O[C@@H]2[C@H]1[C@@H](OC(=O)/C(C)=C/C)C/C(C)=C\C(=O)/C=C(\C)[C@@H]2O	-1.2%	0.3%	1.46µM*	2.06µM*
CCN(C)C1CN(Cc2cn(Cc3cccc(C(F)(F)F)c3)nn2)S(=O)(=O)C1 (stereo not drawn)	·	-1.9%	0.3%	-28.8%
Cc1ccc(O)c(Cc2cc(C)cc(Cc3cc(C)ccc3O)c2O)c1	·	-6.1%	?	?
CCSc1nc2ccccc2c(=O)n1Cc1ccc(F)cc1	-11.5%	-2.6%	0.1%	-27.1%
Cc1ccc(NC2=NC3(CCCCC3)N=C(N)N2)c(C)c1	4.4%	-2.5%	23.1µM*	?
CC(C)C(=O)NC(=S)Nc1ccccc1N1CCN(C(=O)c2ccc(Cl)cc2)CC1	6.1%	·	?	16.4µM*
C[C@H]1O[C@@H](O[C@H]2[C@@H](O)C[C@H](O[C@H]3[C@@H](O)C[C@H](O[C@H]4CC[C@@]5(C)[C@H](CC[C@@H]6[C@@H]5C[C@@H](O)[C@]5(C)[C@@H](C7=CC(=O)OC7)CC[C@]65O)C4)O[C@@H]3C)O[C@@H]2C)C[C@H](O)[C@@H]1O	-8.6%[56.1 µM]	0.0%	0.841µM*	0.596µM*
COc1ccccc1NC(=O)c1ccc(S(=O)(=O)N2CCCC2)cc1	3.9%	-0.2%	-1.8%	-26.4%
Cc1c(N=N/C(C(=O)Nc2ccccc2)=C(/O)c2ccccc2)c(=O)n(-c2ccccc2)n1C	6.5%	·	?	20.6µM*
COC(=O)N1C(=O)[C@](c2ccccc2)(C(C)C)N1C(=O)OC	·	-0.4%	?	?
Cc1ccccc1-n1c(O)c(C=NC2CCS(=O)(=O)C2)c2ccccc2c1=O (stereo not drawn)	·	-3.9%	-29.4%	?
O=C(NCC1(c2ccccc2)CCCC1)c1ccccc1	2.7%	0.7%	14.6µM*	11.6µM*
CC(C)c1ccc(C(=O)N2CCCCC2c2cc(C(=O)NCc3cccnc3)no2)cc1 (stereo not drawn)	·	-2.4%	?	?
COc1ccc(Nc2nc(-c3cccs3)nc3ccccc23)cc1S(=O)(=O)N1CCOCC1	·	-0.8%	18.4µM*	3.26µM*
Cc1ccc(C)c(N(CC(=O)NC2CCCC2)C(=O)c2oc(C(C)(C)C)cc2C)c1	0.0%	0.0%	8.2µM*	9.2µM*
CCOC(=O)C1=C(C)NC2=C(C(=O)c3ccccc32)C1c1cccc2ccccc12 (stereo not drawn)	·	·	?	11.6µM*
O=S(=O)(/N=C(/Nc1ccc(F)cc1F)c1ccccc1)c1ccc(Br)cc1	5.3%	·	·	·
O=C(Nc1cccc(-n2cccn2)c1)C1CCCN(Cc2ccccc2F)C1 (stereo not drawn)	3.0%	0.3%	20.6µM*	?
Cc1ccc2nc3cc([N+](=O)[O-])cc([N+](=O)[O-])c3cc2c1	4.9%	1.5%	0.461µM*	0.581µM*
Cc1ccc(S(=O)(=O)N(C)CC(=O)O/N=C(\N)c2cccc(Br)c2)cc1	-5.2%	-2.7%	-1.3%	7.4%
COc1ccc(CCNC(=O)c2ccc(Cn3c(=O)c4ccccc4n(Cc4cccc(F)c4)c3=O)cc2)cc1OC	-2.5%	35.5µM*	16.4µM*	16.4µM*
CCN(CC)S(=O)(=O)c1nnc(NC(=O)c2ccc(Br)cc2)s1	3.9%	-8.1%	?	?
SMILES	TDP1 block	ClpP mod	TDP1 cell CPT	TDP1 cell noCPT
COc1cccc(NC(=O)CN2CCN(S(=O)(=O)c3ccc(F)cc3)CC2)c1	0.0%	0.4%	-17.6%	-16.2%
Cc1ccc(C)c(CC(=O)N2CCCC(c3cc(C(=O)Nc4ccc5c(c4)OCO5)no3)C2)c1 (stereo not drawn)	·	-5.1%	14.6µM*	16.4µM*
Cc1ccc(-n2ncc3c2CCCC3NC(=O)c2ccoc2)cc1C (stereo not drawn)	3.6%	-0.7%	?	?
O=C(Nc1cc(S(=O)(=O)N2CCOCC2)ccc1N1CCCCC1)c1ccccc1	2.6%	-2.0%	?	20.6µM*
Cc1cnn(C(=S)NCc2ccc(Cl)cc2)c1	2.5%	-0.3%	?	23.1µM*
O=C1COc2ccc(-c3cc(-c4ccc(F)cc4)c4c(n3)-c3ccccc3OC4)cc2N1	-4.5%	-22.9%	6.51µM*	5.8µM*
COCCN1C[C@@H](CO)O[C@@H](n2cnc3c(NCCO)ncnc32)C1	·	1.7%	-11.5%	?
O=C(Nc1ccncc1)c1cnn2c1NC(=C1CC1)C=C2C(F)F	·	-13.1%	10µM*	11.2µM*
O=S(=O)(NCCc1cn2ccccc2n1)c1ccc(-c2ccccc2)cc1	7.8%[56.1 µM]	-4.7%	?	?

Screens (PubChem BioAssay)
